Screens (PubChem)
In the library only some 1.9% were active in any assay of this set; here they are far more common.
ATG4B inhibitor: ATG4B (human) cysteine protease inhibition; ATG4B cleavage of LC3-PLA2, NBD-HPC fluorescence, 1 h; inhibition, % at 8.33 µM; 340,000 tested, 0.51% active; AID 504462; in the data active = inhibition above about 40%
PP1 counter: counter-screen for PP5 inhibitors: inhibitors of human PP1-alpha | P62136 | purified PP1alpha, OMFP fluorescence | inhibition, % at 6.7 µM | 320,000 tested, 0.9% active;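 active = inhibition above the mean inhibition of all tested compounds plus 3 SD, computed separately for each screening campaign, cut at about 15% in these data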
Target sequence (P62136 whole entry, looked up): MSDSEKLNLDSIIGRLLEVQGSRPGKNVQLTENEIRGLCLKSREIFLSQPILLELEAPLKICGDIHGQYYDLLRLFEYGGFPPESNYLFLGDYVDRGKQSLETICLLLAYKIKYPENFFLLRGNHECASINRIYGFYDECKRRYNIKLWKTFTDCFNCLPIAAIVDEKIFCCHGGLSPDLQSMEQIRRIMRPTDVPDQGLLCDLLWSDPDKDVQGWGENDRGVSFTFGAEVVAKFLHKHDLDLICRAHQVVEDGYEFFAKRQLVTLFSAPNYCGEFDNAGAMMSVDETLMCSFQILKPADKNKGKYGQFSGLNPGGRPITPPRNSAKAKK
PP5 primary: blocks human protein phosphatase 5 activity. inhibition, % at 6.7 µM. AID 1987. 320,000 tested, 0.18% active. purified PP5c, OMFP substrate fluorescence. P53041;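 active = inhibition above the campaign's mean inhibition across all tested compounds plus 3 SD, cut at about 9.5% in these data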
Cardio protect: modulators protecting cardiomyocytes from myocardial damage. H9c2 cardiomyocytes, H2O2 injury protection, ATPLite, 2 h. protection from H2O2 cell death, % at 20 µM. 360,000 tested, 0.63% active;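 active = compounds giving at least 50% protection of heart cells from peroxide-induced death in the single-dose screen, raw or plate-pattern-corrected value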
PP5 conf: confirmation of human PP5 phosphatase inhibitors | shares compounds with PP5 primary | Purified PP5, fluorogenic phosphatase substrate, fluorescence | inhibition, % at 6.7 µM | 460 tested, 22% active | AID 2331; in the data active = inhibition above about 9.5%
PP1 inh counter: PP1 phosphatase inhibition, counter-screen for PP5 inhibitors | shares compounds with PP5 primary | PP1 enzyme, fluorescent phosphatase substrate | inhibition, % at 6.7 µM | 460 tested, 4% active | AID 2355; in the data active = inhibition above about 16%
Large screens that a line does not name were inactive (follow-up assays come after a bar, where shown).

CC(C)(C)OC(=O)[C@H](Cc1ccccc1)NC(=O)c1nc[nH]c1C(=O)NC1CCN(C(=O)OC(C)(C)C)CC1	PP5 primary 10 | PP5 conf 10 | PP1 inh counter inactive
CC(Sc1nnc(CN2CCCC2)n1Cc1ccccc1)C(=O)Nc1ccc(F)cc1Cl (centres undefined)	none (no result: PP1 counter, PP5 primary)
CC(OC(=O)c1ccc(S(=O)(=O)NCc2ccco2)cc1)C(=O)Nc1ccccc1 (centres undefined)	none (no result: PP1 counter, PP5 primary)
CC(C)(C)OC(=O)NCCCCCNC(=O)c1[nH]cnc1C(=O)N[C@@H](CCCCNC(=O)OC(C)(C)C)C(=O)OC(C)(C)C	PP5 primary 13 | PP5 conf inactive | PP1 inh counter inactive
O=C(OCC(=O)N1CCN(C(=O)c2ccco2)CC1)c1cc(F)c(F)cc1Cl	none (no result: PP1 counter, PP5 primary)
COc1ccc2occ(C(=O)c3coc4ccc(O)c(CN(C)C)c34)c2c1	PP5 primary 11, Cardio protect 61 | PP5 conf inactive | PP1 inh counter inactive
COc1ccc(-c2oc3cc(O)c(OC)c(O)c3c(=O)c2OC)cc1O	none (no result: PP1 counter, PP5 primary)
CC(C)C[C@H](NC(=O)c1nc[nH]c1C(=O)N[C@@H](CCCCNC(=O)OC(C)(C)C)C(=O)OC(C)(C)C)C(=O)OCc1ccccc1	PP5 primary 11 | PP5 conf inactive | PP1 inh counter inactive
C[C@H](NC(=O)c1nc[nH]c1C(=O)N[C@@H](CCCCNC(=O)OC(C)(C)C)C(=O)OC(C)(C)C)C(=O)OC(C)(C)C	PP5 primary 9.6 | PP5 conf inactive | PP1 inh counter inactive
CC(C)(C)OC(=O)NCCCC[C@H](NC(=O)c1nc[nH]c1C(=O)N[C@@H](CCCCNC(=O)OC(C)(C)C)C(=O)OC(C)(C)C)C(=O)OC(C)(C)C	PP5 primary 16 | PP5 conf 11 | PP1 inh counter inactive
COC1(NC(=O)c2ccccc2)C(C)=CC(=O)C=C1C	none
CCOc1ccc(S(=O)(=O)NC(C)(C)C)cc1-c1nc2c(C(C)(C)C)nn(C)c2c(=O)[nH]1	PP5 primary 10 | PP5 conf inactive | PP1 inh counter inactive
CC1(C)Cc2c(sc(NC(=O)Nc3ccccc3)c2C(N)=O)CO1	PP5 primary 11 | PP5 conf inactive | PP1 inh counter inactive
CC(C)C[C@H](NC(=O)c1[nH]cnc1C(=O)N[C@@H](C)c1ccccc1)C(=O)OC(C)(C)C	PP5 primary 9.9 | PP5 conf 9.7 | PP1 inh counter inactive
COC(=O)c1ccc(CC2(C)C(=O)Nc3ccc(-c4cccc(C(F)(F)F)c4)cc32)o1 (centres undefined)	none (no result: ATG4B inhibitor, PP1 counter, PP5 primary)
COc1ccccc1/C=N/NC(=O)CSc1ccc2ccccc2n1	none
Cc1ccc(Nc2cc(C)nn2-c2nc(C)cc(C)n2)cc1	none
Cn1c2ccccc2c(=O)n2c(=O)c3ccccc3cc12	PP5 primary 11 (no result: ATG4B inhibitor, Cardio protect) | PP5 conf 29 | PP1 inh counter inactive
COc1cc(C(C)=O)ccc1OCC(=O)Nc1ccc(Cl)c(S(=O)(=O)N2CCOCC2)c1	none
Cc1nc2c(cnn2CCO)c(=O)[nH]1	none (no result: PP1 counter, PP5 primary)
NS(=O)(=O)c1ccc(NC2=CC(=O)C(=O)c3ccccc32)cc1	PP5 primary 11 | PP5 conf 37 | PP1 inh counter inactive
Cc1ccc(F)c([C@H]2[C@@H]3C=CCC[C@@]3(C)C(=O)N2Cc2ccccc2)c1	none
O=c1cc(CSc2nnc(Nc3ccccc3F)s2)nc2sccn12	none
CCCCOc1ccc(C(=O)Nc2ccc(N3CCN(C(C)=O)CC3)cc2)cc1	PP5 primary 12 | PP5 conf inactive | PP1 inh counter inactive
COc1cccc(/C=C2\SC(=O)NC2=O)c1OCc1ccc(C(=O)O)cc1	none
COc1ccccc1N1CCN(C(=O)c2ccc(COc3cccc4c3OC(C)(C)C4)cc2)CC1	PP5 primary 12 | PP5 conf inactive | PP1 inh counter inactive
CCCNC(=O)CCCCn1c(=S)[nH]c2c([nH]c3ccc(OC)cc32)c1=O	none
Cc1cccc(NC(=O)c2nc[nH]c2C(=O)N[C@@H](CCCCNC(=O)OC(C)(C)C)C(=O)OC(C)(C)C)c1	PP5 primary 11 | PP5 conf inactive | PP1 inh counter inactive
CC(C)(C)OC(=O)NCCCC[C@H](NC(=O)c1nc[nH]c1C(=O)NC1CCN(C(=O)OC(C)(C)C)CC1)C(=O)OC(C)(C)C	PP5 primary 11 | PP5 conf inactive | PP1 inh counter inactive
Cc1ccc(-c2cc(C(=O)NCc3cccs3)no2)cc1	PP5 primary 9.9 | PP5 conf inactive | PP1 inh counter inactive
O=C(NCc1ccccc1)c1cccc(NC(=O)c2ccccc2)c1	none (no result: PP1 counter, PP5 primary)
FC(F)(F)c1cccc(NC(=S)NCc2ccccn2)c1	none
COc1ccccc1-c1noc(-c2ccccc2C(=O)Nc2cccnc2)n1	PP5 primary 10 | PP5 conf inactive | PP1 inh counter inactive
COc1ccc(CN(C)CCCn2cnc3c(OCc4ccccc4)ncnc32)cc1OC	none (no result: PP1 counter, PP5 primary)
CC(C)C[C@@H](CNCC(=O)[C@H](C)NC(=O)c1[nH]cnc1C(=O)N[C@@H](C)CN)NC(=O)c1nc[nH]c1C(=O)N[C@@H](CC(=O)O)C(=O)O	none (no result: PP1 counter, PP5 primary)
COc1ccc(C2C3=C(CC(C)(C)CC3=O)N(CCN3CCOCC3)C3=C2C(=O)CC(C)(C)C3)cc1	none
COc1ccccc1NC(=O)NNC(=O)c1ccc2ccccc2c1O	none (no result: PP1 counter, PP5 primary)
O=C(NC1(O)C(=O)c2ccccc2C1=O)c1ccccc1	PP5 primary 15 | PP5 conf 39 | PP1 inh counter inactive
O=C(c1ccc([N+](=O)[O-])cc1)N1CCN(c2ncc(Br)cn2)CC1	PP5 primary 11 | PP5 conf inactive | PP1 inh counter inactive
COc1ccc(C2=NN(C(=O)CSc3ncccn3)C(c3ccc(C)cc3)C2)cc1 (centres undefined)	none
CC(=O)Nc1ccc(NC(=O)C2C3C=CC(C3)C2C(=O)O)cc1 (centres undefined)	none
CCn1nnc(-c2ccccc2NS(=O)(=O)c2ccc(S(=O)(=O)N(C)C3CCCCC3)cc2)n1	PP5 primary 12 | PP5 conf inactive | PP1 inh counter inactive
CC(Sc1nnnn1C)C(=O)NC1CCCC1 (centres undefined)	none (no result: PP1 counter, PP5 primary)
Cc1snc(S(=O)(=O)/C(C#N)=N/Nc2ccc(C(F)(F)F)cc2)c1C#N	PP5 primary 10 | PP5 conf inactive | PP1 inh counter inactive
Cc1ccccc1S(=O)(=O)N(CC(O)CN1C(=O)NC(C)(C)C1=O)c1ccccc1 (centres undefined)	PP5 primary 10 | PP5 conf inactive | PP1 inh counter inactive
CCc1ccc(N=C2NC(=O)/C(=C/c3cc(OC)c(OC)c(OC)c3)S2)cc1	none
O=C(NC1(O)C(=O)c2ccccc2C1=O)c1c(Cl)cccc1Cl	PP5 primary 16 | PP5 conf 42 | PP1 inh counter inactive
CCOC(=O)C1=C(O)/C(=C/c2ccc(OCC(=O)O)c(OCC)c2)SC1=Nc1ccccc1	none
